From the supplement of paper PMC13380429
Counter-ions that a name gives are not always drawn.

Columns and labels:
[1] = system: Vero E6 infected with SARS-CoV-2; experiment: morphology score (similarity to uninfected cells); higher = more like uninfected cells; conditions: 24 h
[2] = system: Vero E6 infected with SARS-CoV-2; experiment: SARS-CoV-2 infection rate relative to infected DMSO; higher = more infection, active = 60 or less; conditions: 24 h

| SMILES | morphology score [1] | SARS-CoV-2 infection rate [2] |
| --- | --- | --- |
| c1ccc(Cn2c(-c3ccc(OC[C@H](C4CCNCC4)n4c(-c5ccccc5)nc5ccccc54)cc3)nc3ccccc32)cc1 [deltarasin] (0.833333 µM) | 0.147 | 96% (inactive) |
| O=C(O)C[CH2][Ge](=[O])[O][Ge](=[O])[CH2]CC(=O)O [propagermanium] (10 µM) | 0.128 | 94% (inactive) |
| O=C1c2cccnc2OC[C@@H]2CCCN12 (10 µM) | -0.0333 | 108% (inactive) |
| Nc1nc(-c2nn(Cc3ccccc3F)c3ncccc23)ncc1C1CC1 (0.833333 µM) | -0.057 | 102% (inactive) |
| CC(Oc1ccc(O)cc1)(P(=O)(O)O)P(=O)(O)O (10 µM) | 0.0418 | 107% (inactive) |
| CNCCc1cnc[nH]1 [N-alpha-methylhistamine-dihydrochloride] (10 µM) | -0.0409 | 110% (inactive) |
| Cc1nc2ccc(Oc3ccc(F)cc3)cc2c(=O)n1C[C@H]1CCCN(C(C)C)C1 (10 µM) | 0.295 | 76% (inactive) |
| CC(C)Cc1ccc([C@@H](C)C(=O)NS(C)(=O)=O)cc1 [reparixin] (10 µM) | 0.135 | 100% (inactive) |
| O=C(/C=C\n1cnc(-c2cc(C(F)(F)F)cc(C(F)(F)F)c2)n1)N1CC(F)(F)C1 (10 µM) | -0.303 | 116% (inactive) |
| O=C(Nc1ncc(SCCN2CCCC2)s1)[C@]1(c2ccc(S(=O)(=O)C3CC3)cc2)C[C@H]1C1CCCCC1 (10 µM) | 0.767 | 17% (active) |
| CC(=O)c1c(C)c2cnc(Nc3ccc(N4CCNCC4)cn3)nc2n(C2CCCC2)c1=O [palbociclib] (10 µM) | 0.0925 | 108% (inactive) |
| Cc1cc(Cn2cnc3c2C[C@@H](C(=O)O)N(C(=O)C(c2ccccc2)c2ccccc2)C3)ccc1N(C)C (10 µM) | 0.0919 | 99% (inactive) |
| C=CC(N)CCC(=O)O (stereo unspecified) [vigabatrin] (10 µM) | 0.188 | 99.5% (inactive) |
| O=c1[nH]c2ccccc2c(=O)n1CCCN1CCN(c2ccccc2)CC1 [pelanserin] (10 µM) | 0.0358 | 104% (inactive) |
| CC(C)Oc1cccc(CC(=O)N2CCC[C@](CC[N+]34CCC(c5ccccc5)(CC3)CC4)(c3ccc(Cl)c(Cl)c3)C2)c1 (10 µM) | 0.0196 | 110% (inactive) |
| CC(C)n1c(/C=C/[C@@H](O)C[C@@H](O)CC(=O)O)c(-c2ccc(F)cc2)c2ccccc21 [fluvastatin] (0.833333 µM) | -0.082 | 115% (inactive) |
| CCN(CC)CCNC(=O)c1c(C)[nH]c(/C=C2\C(=O)Nc3ccc(F)cc32)c1C [sunitinib] (0.833333 µM) | 0.396 | 99% (inactive) |
| C[C@@H]1COCCN1c1cc(C2([S@](C)(=N)=O)CC2)nc(-c2ccnc3[nH]ccc23)n1 (0.833333 µM) | 0.0164 | 90% (inactive) |
| CCCCn1c(=O)c2[nH]c(C34CC5CC(CC3C5)C4)nc2n(CCCO)c1=O (10 µM) | -0.0475 | 100% (inactive) |
| C[C@H]1c2cccc(O)c2C(=O)C2=C(O)[C@]3(O)C(=O)C(C(N)=O)=C(O)[C@@H](N(C)C)[C@@H]3[C@@H](O)[C@@H]21 [doxycycline] (10 µM) | 0.0783 | 97% (inactive) |
| NC(=O)OCC(COC(N)=O)c1ccccc1 [felbamate] (10 µM) | -0.0125 | 99% (inactive) |

| SMILES | morphology score [1] | SARS-CoV-2 infection rate [2] |
| --- | --- | --- |
| CCOc1cc(N2CCC(O)CC2)ccc1Nc1ncc2c(n1)N(C)c1ccccc1C(=O)N2C (0.833333 µM) | -0.0631 | 114% (inactive) |
| CCNC1(C(N)=O)CCN(c2ncnc3c2nc(-c2ccccc2Cl)n3-c2ccc(Cl)cc2)CC1 (10 µM) | -0.024 | 108% (inactive) |
| Cc1sc(C)c2c1CCC=C2c1c[nH]cn1 (10 µM) | 0.165 | 94% (inactive) |
| NP(N)(=O)NC(=O)c1ccc(F)cc1 [flurofamide] (10 µM) | 0.21 | 94.5% (inactive) |
| CN1C(=O)N(c2cc(Cl)cc(Cl)c2)C(=O)[C@]12CN(Cc1cc(C(=O)O)cs1)C[C@H]2c1ccc(C#N)cc1 (10 µM) | 0.281 | 92.5% (inactive) |
| C[C@@H]1C(=O)O[C@H]2C[C@@]34[C@H]5C[C@@H](C(C)(C)C)[C@]36[C@@H](OC(=O)[C@@H]6O)O[C@@]4(C(=O)O5)[C@]21O [Ginkgolide A] (10 µM) | -0.0141 | 114% (inactive) |
| Nc1nc(O)c2[nH]nnc2n1 [azaguanine-8] (0.833333 µM) | 0.322 | 51.5% (active) |
| O=C1/C(=C/c2ccccc2)C[C@@]2(O)[C@H]3Cc4ccc(O)c5c4[C@@]2(CCN3CC2CC2)[C@H]1O5 (0.833333 µM) | 0.732 | 23.5% (active) |
| N#C/C(=C\c1ccc(O)c(O)c1)C(=O)NCCCc1ccccc1 (0.833333 µM) | -0.0747 | 119% (inactive) |
| O=CN1CCC(C(=O)NCCN2CCC(=C3c4ccccc4C=Cc4ccccc43)CC2)CC1 (10 µM) | 0.0149 | 100% (inactive) |
| CCCn1c(=O)[nH]c2nc(-c3ccc(S(=O)(=O)O)cc3)[nH]c2c1=O (10 µM) | 0.179 | 105% (inactive) |
| CC(C)NCC(O)c1ccc2ccccc2c1 (stereo unspecified) [pronethalol] (10 µM) | -0.0652 | 104% (inactive) |
| CNC(=O)[C@@H](c1ccccc1)N1CCc2cc(OC)c(OC)cc2[C@@H]1CCc1ccc(C(F)(F)F)cc1 [almorexant] (10 µM) | -0.0542 | 105% (inactive) |
| CC(=N)NCc1cccc(CN)c1 (10 µM) | -0.0209 | 107% (inactive) |
| CCc1nc(N)nc(N)c1-c1ccc(Cl)cc1 [pyrimethamine] (0.833333 µM) | -0.0159 | 115% (inactive) |
| Cn1c(=O)[nH]c2ncn(C)c2c1=O [paraxanthine] (10 µM) | 0.141 | 110% (inactive) |
| NC1(c2ccc(-c3nc4ccn5c(=O)[nH]nc5c4cc3-c3ccccc3)cc2)CCC1 (0.833333 µM) | 0.255 | 106% (inactive) |
| C=C(C)[C@@H]1CC[C@]2(CO)CC[C@]3(C)[C@H](CC[C@@H]4[C@@]5(C)CC[C@H](O)C(C)(C)[C@@H]5CC[C@]43C)[C@@H]12 (10 µM) | 0.000891 | 99.5% (inactive) |
| C[C@@H]1CN(CC(=O)Nc2ccc3c(c2)Cc2cccc(-c4cc(=O)cc(N5CCOCC5)o4)c2S3)C[C@H](C)O1 (10 µM) | 0.618 | 60% (active) |
| CC1=C(CC(=O)O)c2cc(F)ccc2/C1=C\c1ccc(S(C)(=O)=O)cc1 [exisulind] (10 µM) | 0.0955 | 109% (inactive) |
| Cn1cc(-c2ccncc2)c(-c2ccc(OCc3ccc4ccccc4n3)cc2)n1 (10 µM) | 0.927 | 8% (active) |

| SMILES | morphology score [1] | SARS-CoV-2 infection rate [2] |
| --- | --- | --- |
| NCC(=O)N1C[C@H](NC(=O)c2ccccc2)C[C@H]1C(=O)O [danegaptide] (10 µM) | 0.0415 | 105% (inactive) |
| CC1CCN(CCCC(=O)c2ccc(F)cc2)CC1 [melperone] (10 µM) | 0.389 | 80.5% (inactive) |
| C1CCC(C(CC2CCCCN2)C2CCCCC2)CC1 (stereo unspecified) [perhexiline] (0.833333 µM) | -0.219 | 114% (inactive) |
| O=C(O)CC1CC(c2ccccc2)=NO1 (stereo unspecified) (10 µM) | -0.0313 | 116% (inactive) |
| CN1CCC(=C2c3ccccc3CCn3c(C=O)cnc32)CC1 [alcaftadine] (10 µM) | 0.0541 | 93.5% (inactive) |
| CCCCn1c(-c2ccccc2)nc(-c2ccccc2)c1CN(Cc1ccc2c(c1)OCO2)Cc1ccc2c(c1)OCO2 (10 µM) | 0.139 | 99.5% (inactive) |
| Cc1ccccc1-n1c(Cn2ncc3c(N)ncnc32)nc2cccc(C)c2c1=O (10 µM) | 0.373 | 45% (active) |
| CCC(COC(=O)c1cc(OC)c(OC)c(OC)c1)(c1ccccc1)N(C)C (stereo unspecified) [trimebutine] (10 µM) | 0.103 | 91% (inactive) |
| O=C(O)c1c(Sc2ccccc2)c2cc(Cl)ccc2n1Cc1ccc(Cl)cc1 (10 µM) | 0.149 | 102% (inactive) |
| CCC1NC(=O)c2cc(S(N)(=O)=O)c(Cl)cc2N1 (stereo unspecified) [quinethazone] (10 µM) | 0.339 | 88% (inactive) |
| O=C(/C=C/c1cccnc1)NCCCCC1CCN(C(=O)c2ccccc2)CC1 (0.833333 µM) | -0.0966 | 94% (inactive) |
| CCN(CC)CCCCN1c2ccccc2Oc2ccc(Cl)cc21 (0.833333 µM) | 0.331 | 93% (inactive) |
| N=C(N)c1ccc(N2CCN(C3CCN(CC(=O)O)CC3)CC2)cc1 (10 µM) | -0.0825 | 106% (inactive) |
| O=C(Nc1ccc(O)cc1)c1ccccc1O [N-salicoylaminophenol] (10 µM) | 0.168 | 102% (inactive) |
| CC[C@@H](c1ccc(F)c(F)c1)n1c(C(=O)OC)c(-c2ccno2)[nH]c1=S (10 µM) | -0.0397 | 93.5% (inactive) |
| NC(=O)N1C(=O)/C(=C(\O)c2cccs2)c2cc(Cl)ccc21 [tenidap] (10 µM) | 0.0356 | 91% (inactive) |
| CCOCc1cc(OC)c(-c2ccc(C[C@H](NC(=O)c3c(F)cccc3F)C(=O)O)cc2)c(OC)c1 [firategrast] (10 µM) | -0.05 | 105% (inactive) |
| CC(C)n1c(=O)n(C(=O)N[C@H]2C[C@H]3CC[C@@H](C2)N3C)c2ccccc21 (10 µM) | 0.0156 | 106% (inactive) |
| Cc1ccc(Cl)c(OCC(O)CNC(C)(C)C)c1 (stereo unspecified) [bupranolol] (10 µM) | -0.00864 | 111% (inactive) |
| O=S1(=O)OC(c2ccc(O)cc2)(c2ccc(O)cc2)c2ccccc21 [phenolsulfonphthalein] (10 µM) | 0.1 | 105% (inactive) |
| Cc1cc(C(=O)Nc2cccc(C(=O)Nc3cccc(C(F)(F)F)c3)c2)on1 (10 µM) | -0.209 | 115% (inactive) |
